# Bioassay records (PubChem)
# hDAT+cocaine = changed hDAT dopamine uptake under cocaine IC80, either direction, primary screen, cocaine antagonist project, cell-based, LLC-PK1 hDAT, [14C]-dopamine uptake, MLSMR; Sodium-dependent dopamine transporter (Homo sapiens), Q01959; LLC-PK1 hDAT cells, [14C]-dopamine uptake with cocaine IC80; actives deviate in either direction; B-score at 10 µM; actives 1.3% (n = 110,000); AID 449768, 2010;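 active means Z score or B-score, a plate-position-corrected score, falls beyond the plate's 99.7% confidence bounds, in either direction; inactive means both scores lie inside the 99.7% bounds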
# PLAP activator = PLAP enzyme activators, biochemical, luminescence, HTS; Alkaline phosphatase, placental type (Homo sapiens), P05187; purified PLAP enzyme, luminescent substrate read-out; stronger effect = higher value; activation fold at 20 µM; actives 1.2% (n = 96,000); AID 696, 2007; in the data active means activation fold above about 2
# D1 mod = D1 CRE-luciferase signal change, two-sided – cell-based, HEK293 D1, dopamine EC30, D1 allosteric modulator project, primary screen; D(1A) dopamine receptor (Homo sapiens), P21728; dopamine EC30 potentiation; actives deviate in either direction; B-score at 10 µM; actives 5.9% (n = 58,000);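 active means luminescence count or its row- and column-corrected plate score outside the 99.7% band of the plate's sample wells, on either side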
# HePTP inhibitor = inhibitors of human HePTP phosphatase, primary screen, biochemical, absorbance, leukemia target | inhibition, % at 20 µM | recombinant HePTP phosphatase activity, OD absorbance | AID 521, 2006 | actives 0.64% (n = 110,000); in the data active means inhibition above about 50%
# Calb biofilm kill = clotrimazole potentiators killing Candida biofilms, primary screen, with clotrimazole, Alamar Blue; C. albicans biofilm + clotrimazole; AID 834, 2007; inhibition, % at 6 µM; actives 0.14% (n = 85,000);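 active means inhibition above 20%; inactive means inhibition below 20%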;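 further: preformed 24 hr biofilms exposed to compound for 48 hr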
# TNAP act mid DEA = human TNAP enzyme activators, primary screen, biochemical, luminescent, intermediate phosphate acceptor level; Alkaline phosphatase, tissue-nonspecific isozyme (Homo sapiens), P05186; purified TNAP, CDP-star luminescence, 100 mM DEA, 30 min; stronger effect = higher value; scale: 0 levamisole-inhibited, 1 vehicle-only enzyme; activation factor at 20 µM; 64,000 tested, under 10 active;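 active means activation factor of at least 2 at 20 µM, relative to controls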
# Target sequence (P05186 whole entry, looked up): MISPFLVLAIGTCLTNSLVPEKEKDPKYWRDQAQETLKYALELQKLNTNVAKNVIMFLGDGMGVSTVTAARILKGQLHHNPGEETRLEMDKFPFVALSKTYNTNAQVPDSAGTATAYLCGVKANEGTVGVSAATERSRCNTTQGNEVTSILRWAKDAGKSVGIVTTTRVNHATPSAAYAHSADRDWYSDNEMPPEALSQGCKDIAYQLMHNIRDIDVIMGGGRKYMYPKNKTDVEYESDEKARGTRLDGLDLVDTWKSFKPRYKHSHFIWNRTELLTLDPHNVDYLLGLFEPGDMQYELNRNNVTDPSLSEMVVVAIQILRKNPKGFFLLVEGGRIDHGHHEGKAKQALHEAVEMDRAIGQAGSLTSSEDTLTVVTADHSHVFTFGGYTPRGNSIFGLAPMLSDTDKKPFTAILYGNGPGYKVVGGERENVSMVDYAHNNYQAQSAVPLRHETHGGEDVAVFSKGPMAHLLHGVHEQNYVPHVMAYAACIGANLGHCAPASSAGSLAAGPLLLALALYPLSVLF
# D1 PAM confirm = D1 receptor positive allosteric modulators, retest, confirmation, cell-based, HEK293 D1, CRE-luciferase, duplicate. shares compounds with D1 mod. actives 88% (n = 2,200). luminescence at 10 µM. dopamine EC30 potentiation; stronger effect = higher value;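 active means luminescence in either of two replicates above the same-plate mean plus 3 SD of the low-dose dopamine control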
# D1 ag no DA = D1 receptor agonism without dopamine, confirmation, mechanism study for D1 allosteric modulator project, cell-based, HEK293 D1, CRE-luciferase, secondary assay 1 | shares compounds with D1 mod | luminescence, no dopamine; stronger effect = higher value | luminescence at 10 µM | actives 0.8% (n = 1,900) | AID 646, 2007; in the data active means luminescence above about 3900
# Isoprot counter = counter-screen for D1 modulators: isoproterenol response in HEK293 cells; shares compounds with D1 mod; HEK293 D1 CRE-luciferase, isoproterenol EC30 counter-screen; stronger effect = higher value; luminescence at 10 µM; actives 63% (n = 2,200);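 active means luminescence in either replicate above plate mean of wells with a partly effective reference agonist dose plus 3 SD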;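 further: isoproterenol raises cAMP through native beta-adrenoceptor Gs so signal bypasses D1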
# Numbers stand for hits; - = inactive; . = no result given. The entries come from a sample that favours hits as a whole.
SMILES,hDAT+cocaine,PLAP activator,D1 mod,HePTP inhibitor,Calb biofilm kill,TNAP act mid DEA,D1 PAM confirm,D1 ag no DA,Isoprot counter
COc1ccc(C(=O)CSc2nc3nc(C)cc(C)n3n2)cc1OC,-,-,11,-,-,-,20980,-,6480
Nc1nonc1-n1nncc1-c1ccccc1,-,-,5.9,-,-,-,10724,-,3176
O=C(CSc1nc2ccccc2[nH]1)N/N=C/c1cccc(Cl)c1Cl,.,.,.,-,.,.,.,.,.
CCOC(=O)C1=C(C)NC(C)=C(C(=O)OC)C1c1ccc(C)cc1 (stereo not drawn),.,.,.,-,.,.,.,.,.
Cc1nc(-c2ccc(S(=O)(=O)N3CCCCCC3)cc2)cs1,-,-,2.74,-,-,-,8332,-,-
O=C(NCc1cccnc1)c1cccc2c1C(=O)N(C1CCCCC1)C2,.,.,21,-,-,-,25588,-,6184
CCc1nc(NCC2CCCO2)c2oc3ccccc3c2n1 (stereo not drawn),-,-,6.05,-,-,-,12724,.,3456
N#Cc1nc(-c2ccc(OCc3ccccc3)cc2)oc1NCc1ccco1,-,-,-,-,-,-,.,.,.
CCOC(=O)c1oc2ccccc2c1CN1CCN(C(=O)c2ccccc2)CC1,2.8,-,6.9,-,-,-,17092,-,7972
CCC(NC(C)C)C(O)c1ccc(O)c(O)c1 (stereo not drawn),-,.,13,-,-,-,9904,3836,8388
COc1ccc(-c2nn3c(-c4ccco4)nnc3s2)cc1OC,-,-,16,-,.,-,18008,.,5592
O=C1N=C(N2CCCCC2)CN1c1ccccc1,.,.,.,-,.,.,.,.,.
CC(=O)C(=Cc1cc(C(C)(C)C)c(O)c(C(C)(C)C)c1)C(C)=O,.,.,.,-,.,.,.,.,.
Cc1cc(C)n(-c2nnc3n2N=C(c2ccccc2)CS3)n1,-,-,-,-,-,-,.,.,.
O=C(N/N=C/c1ccc([N+](=O)[O-])cc1)c1cc(-c2ccc(Cl)cc2)n[nH]1,.,.,.,-,.,.,.,.,.
CCOC(=O)CCCSc1nc2sc(C)c(C)c2c(=O)[nH]1,-,-,2.9,-,-,-,6744,.,2704
O=[N+]([O-])c1cc(C=Nc2cccc3nsnc23)c(O)c2ccccc12,.,.,.,-,.,.,.,.,.
CC1(C)C(=O)N(Cc2ccc([N+](=O)[O-])cc2)c2ccccc2N1C(=O)c1ccc(F)cc1,.,.,.,-,.,.,.,.,.
CC(=O)c1ccc(NC(=O)CSc2nc(C)cc(C)n2)cc1,.,.,.,-,.,.,.,.,.
O=C(NCc1ccco1)c1cccc2c1C(=O)N(C1CCCCC1)C2,-,.,17,-,-,-,21064,-,4164
COc1ccc(OC)c(NC(=O)COc2ccccc2C)c1,.,.,.,-,.,.,.,.,.
Cc1cc(O)c(C=Nc2cccc(Cl)c2)c(=O)o1,-,-,3.8,-,-,-,8536,-,-
O=c1c2ccccc2nc(SCc2cn3ccsc3n2)n1-c1ccccc1F,-,-,5.7,-,-,-,14876,-,6172
O=c1n(Cc2ccccc2)c2cc(Cl)cnc2n1Cc1ccccc1,-,-,8.1,-,-,-,9248,-,-
CCCC(=O)OCC(=O)Nc1cc(C(C)(C)C)nn1-c1ccccc1,-,-,4.7,-,-,-,6968,.,-
SMILES,hDAT+cocaine,PLAP activator,D1 mod,HePTP inhibitor,Calb biofilm kill,TNAP act mid DEA,D1 PAM confirm,D1 ag no DA,Isoprot counter
O=C(O)c1cc(S(=O)(=O)O)ccc1O,-,-,-,-,-,-,.,.,.
CCOc1ccc(N2C(=O)C=CC2=O)c([N+](=O)[O-])c1,.,.,.,-,.,.,.,.,.
O=C(NCc1ccc(OC(F)(F)F)cc1)c1cc(-c2ccccc2)nn1CC1CC(c2cccnc2)=NO1 (stereo not drawn),-,.,.,.,.,.,.,.,.
COc1ccc(-c2c3c(=O)n(C)c(=O)n(C)c3cn2-c2ccccc2)cc1,-,-,6.5,-,-,-,12728,-,-
COc1ccc(S(=O)(=O)Nc2ncccc2Cl)cc1,.,.,.,-,.,.,.,.,.
CC(=O)OC1C([N+]2(C)CCCCC2)C[C@H]2C3CC[C@H]4C[C@H](OC(C)=O)C([N+]5(C)CCCCC5)CC4(C)[C@H]3CCC12C (stereo partly drawn),-,.,.,.,.,.,.,.,.
Cc1cc(NC(=O)c2ccc3c(c2)C2C=CCC2C(c2ccc(F)cc2)N3)ccc1[N+](=O)[O-] (stereo not drawn),.,.,.,-,.,.,.,.,.
CCCCn1c(SCC(=O)c2ccccc2)nc2c1c(=O)[nH]c(=O)n2C,-,-,-,.,-,.,.,.,.
CCc1nc(NCc2ccco2)c2oc3ccccc3c2n1,-,.,13.4,-,-,-,-,.,-
CCC(CC)C(=O)Nc1c(C)n(C)n(-c2ccccc2)c1=O,-,-,.,.,-,.,.,.,.
O=C(Nc1ccc(F)cc1)N1CCOCC1,-,-,5.4,-,-,-,-,-,-
CC(C)(C)c1cc(N=NC(=O)c2ccncc2)cc(C(C)(C)C)c1O,.,.,.,-,.,.,.,.,.
NC(=O)NC(=O)Nc1ccccc1Cl,-,-,2.8,-,-,-,7220,-,-
COC(=O)C(C)Sc1nc2c(c(=O)[nH]c(=O)n2C)n1CCCc1ccccc1 (stereo not drawn),-,-,4.71,-,-,-,8864,-,3828
COC(=O)c1c(NC(=O)c2cccc(F)c2)sc2c1CCCCC2,.,.,.,-,.,.,.,.,.
COc1ccc(CCNC(=O)C2CC2(c2cccc(C)c2)c2cccc(C)c2)cc1OC (stereo not drawn),.,.,.,-,.,.,.,.,.
Cn1c(SCCOc2ccccc2Cl)nnc1-c1cccs1,-,.,.,.,-,.,.,.,.
COc1ccccc1-c1cc(-c2ccc(Br)cc2)nc(=O)[nH]1,.,.,.,-,.,.,.,.,.
CCOc1ccc(NC(=O)c2cnccn2)cc1,-,.,.,.,-,.,.,.,.
CCc1ccc(-c2nc3cc(NC(=O)c4ccc5c(c4)OCCO5)ccc3o2)cc1,.,.,.,-,.,.,.,.,.
C/C(CCc1oc2ccccc2c1-c1ccc(C)o1)=N/O,-,-,7.2,-,-,-,9460,-,-
CCOC(=O)N1CCC(N2Cc3cccc(C(=O)NC(C)c4ccc5c(c4)OCCO5)c3C2=O)CC1 (stereo not drawn),-,-,2.41,-,-,-,8332,-,-
COc1cc2c(cc1OC)CN(CC(=O)NC(=O)NCc1ccco1)CC2,-,-,6.8,-,-,-,8812,.,-
